PINK1 modulator: changes PINK1 expression; PINK1 immunofluorescence, high-content cytometry, 24 h; Potency, µM (titrated, usually from 76.6 µM), usual class: activators; actives 0.2% (n = 410,000); active = well fitted activation curve with a large enough effect; inconclusive = small, poorly fitted or top-dose-only effect; cell line not stated here; also: nearly all actives have a fitted effect of over 65% in size
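Stable cell line treated 24 h with compounds at 5 concentrations (CCCP controls), then fixed and immunostained for PINK1 plus nuclear and cell stains; PINK1 immunofluorescence quantified by laser-scanning microplate cytometry.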
MCF10A rerep: inducers of DNA re-replication in MCF 10A breast cells; AID 624296; MCF 10A DNA re-replication, Hoechst nuclear intensity, 48 h; actives 2.9% (n = 350,000); Potency, µM (titrated, usually from 46.1 µM), hits mostly activators; also: nearly all actives have a fitted effect of over 50% in size
KB-V1 MDR tox: KB-V1 MDR subline cytotoxicity; actives 3.4% (n = 400,000); KB-V1 MDR cells viability, CellTiter-Glo, 72 h; Potency, µM (titrated, usually from 46.1 µM), actives largely listed as cytotoxic; also: nearly all actives have a fitted effect of over 60% in size
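Compound-treated KB-V1 multidrug-resistant cells, 72 h, 37 degrees C; viability by CellTiter-Glo. Fitted qHTS curves give the values.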
KB-3-1 tox: KB-3-1 parental cell cytotoxicity; KB-3-1 viability, CellTiter-Glo ATP luminescence, 72 h; Potency, µM (series often up to 46.1 µM), usual class: cytotoxic; actives 1.4% (n = 400,000); AID 1347075; also: nearly all actives have a fitted effect of over 60% in size
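Luminescent ATP read-out (CellTiter-Glo) measures survival of drug-naive KB-3-1 cells after 72 h compound exposure at 37 °C. Titration series was screened from lowest to highest concentration, with DMSO vehicle plates as background controls.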
SW480 rereplic: inducers of DNA re-replication in SW480 colon cancer cells. SW480 DNA re-replication, Hoechst DNA content imaging, 48 h. Potency, µM (titrated, usually from 46.1 µM), most hits filed as activators. actives 1.8% (n = 340,000). AID 624297; also: nearly all actives have a fitted effect of over 55% in size
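Image-based DNA-content assay: after two days of treatment, nuclei were labelled with the DNA dye Hoechst and imaged, and hits were compounds raising the count of nuclei showing high fluorescence intensity.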
Large screens that a line does not name were inactive. Shown are actives, neighbours in structure and some others; about 6.7% of the full set was active somewhere. Unless noted, calls follow the shape of the dose curve; as a rule, active = well fitted curve in the direction sought with a large enough effect; inconclusive = small, poorly fitted or top-dose-only effect, or another doubt; inactive = no such curve, though single readings can be large; an effect the other way counts as inactive or inconclusive.

COc1cccc(NC(=O)COc2ccccc2)c1	MCF10A rerep 23µM
CC(=O)Nc1cncc(-c2cccc(C(=O)N3CCOCC3)c2)n1	none (no result: MCF10A rerep, SW480 rereplic)
Cc1sc2ncnc(N3CCN(C(=O)c4ccco4)CC3)c2c1C	MCF10A rerep inconclusive, KB-V1 MDR tox 18µM, KB-3-1 tox inconclusive
Cc1ccccc1Cn1nc(C)c(NC(=O)c2noc3c2CCCC3)c1C	KB-V1 MDR tox 5.17µM, KB-3-1 tox inconclusive
CC(=O)c1ccc(Nc2cc(C)nc3c(C)cc(C)cc23)cc1	MCF10A rerep inconclusive, KB-V1 MDR tox inconclusive, KB-3-1 tox inconclusive, SW480 rereplic 2.6µM
C=CCn1c(-c2cccn(Cc3ccc(Cl)cc3)c2=O)n[nH]c1=S	KB-V1 MDR tox inconclusive
COc1ccc2c(c1)O[C@@H](c1cccc(C(F)(F)F)c1)[C@H](O)C2=O	SW480 rereplic 20.6µM (no result: PINK1 modulator, KB-V1 MDR tox, KB-3-1 tox)
Cc1ccc2[nH]c(=O)c(CN(CC3CCCO3)S(=O)(=O)c3c(C)ccc4nsnc34)cc2c1 (configuration not stated)	KB-V1 MDR tox 6.5µM, KB-3-1 tox inconclusive
Oc1ccc(Nc2nc3ccccc3nc2Nc2ccc(O)cc2)cc1	MCF10A rerep 1.5µM, KB-V1 MDR tox inconclusive, SW480 rereplic 4.6µM
O=C(Nc1cc(Cl)cc(Cl)c1)N[C@@H]1CC[C@@H](CCNS(=O)(=O)c2cccc(F)c2)O[C@@H]1CO	KB-3-1 tox inconclusive (no result: PINK1 modulator, MCF10A rerep, SW480 rereplic)
COc1ccc(NC(=S)N(Cc2ccc(N(C)C)cc2)Cc2ccco2)cc1	none
COc1ccc(S(=O)(=O)N2CCN(S(=O)(=O)c3ccc4c(c3)OCCO4)CC2)cc1	none
Cc1ccc(S(=O)(=O)Nc2ccccc2CNc2ccccn2)cc1	KB-V1 MDR tox 21µM, KB-3-1 tox inconclusive
CN(c1ccccc1)S(=O)(=O)c1cccc(NC(=O)CC(C)(C)C)c1	KB-V1 MDR tox 2.6µM
O=C(NCCOC(=O)c1ccc(Cl)cc1)c1cccnc1	MCF10A rerep 3.7µM
CN(C)c1ccc(CNC(=O)C2CCCN(S(=O)(=O)c3ccc4c(ccn4C)c3)C2)cc1 (configuration not stated)	KB-V1 MDR tox inconclusive, KB-3-1 tox inconclusive (no result: MCF10A rerep, SW480 rereplic)
Cc1ccc(-n2nc3ccc(NC(=O)C(C)C)cc3n2)cc1	KB-3-1 tox inconclusive
COc1ccc(O)c(/C=N/NC(=O)c2ccc(OCc3cccc(Br)c3)cc2)c1	MCF10A rerep inconclusive, KB-V1 MDR tox 3.3µM, KB-3-1 tox inconclusive, SW480 rereplic 4.1µM
CCC/C=C/c1ccc(CN2C(C(C)C)C(=O)N(Cc3cn(CCC4OCCO4)nn3)CCS2(=O)=O)cc1 (configuration not stated)	PINK1 modulator inconclusive (no result: MCF10A rerep, SW480 rereplic)
COc1cc2ccc(C(C)=NOC(C)=O)cc2cc1OC	KB-V1 MDR tox 2.06µM, KB-3-1 tox 5.17µM (no result: MCF10A rerep, SW480 rereplic)
NS(=O)(=O)c1ccc(CCNC(=O)CCNS(=O)(=O)c2ccccc2C(F)(F)F)cc1	none
C=C1C(=O)OC2C=C(CO)CCC=C(CO)CC(OC(=O)C(C)C)C12 (configuration not stated)	MCF10A rerep 10µM, KB-3-1 tox inconclusive, SW480 rereplic inconclusive
CCOc1ccccc1NC(=O)CCCc1nc2ccccc2c(=O)[nH]1	KB-V1 MDR tox 18µM
O=C(C[n+]1ccccc1Cl)c1ccc(O)c(O)c1	KB-3-1 tox inconclusive (no result: MCF10A rerep, SW480 rereplic)
O=C(Nc1cccc2c1CCCC2)c1ccccc1Cl	none
COc1cc(C(CC(=O)Nc2ccc(Br)cn2)N2Cc3ccccc3C2=O)cc(OC)c1OC (configuration not stated)	none (no result: MCF10A rerep, SW480 rereplic)
Cc1ccc(S(=O)(=O)N2CCOCC2)cc1NC(=O)CSc1nc2ccccc2c(=O)n1Cc1ccccc1	KB-V1 MDR tox 8.2µM
CCOc1ccc(N(Cc2cc3cc(OC)ccc3[nH]c2=O)S(C)(=O)=O)cc1	KB-V1 MDR tox 15µM
Cc1cc(C)nc(SCC(=O)Nc2ccnc3ccccc23)n1	KB-V1 MDR tox 4.61µM, KB-3-1 tox 3.66µM
COc1ccc(CNC(=O)c2sc(=O)n(Cc3ccc(C)cc3)c2C)cc1	KB-V1 MDR tox 20.6µM (no result: MCF10A rerep, SW480 rereplic)
COC(=O)C1=C(C)N(C)C(C)=C(C(=O)OC)C1c1ccccc1C	none
Cc1cc(C)c[n+](C(C)C(=O)c2ccc(-c3ccccc3)cc2)c1 (configuration not stated)	KB-3-1 tox 5.8µM
Cc1ccc(NC(=O)CN2CCCN(S(=O)(=O)c3ccc(Br)s3)CC2)cc1	KB-V1 MDR tox 4.6µM
Cc1cccn2c(=O)c3cc(C(=O)NC4CCCC4)c(=N)n(CCCN4CCOCC4)c3nc12	SW480 rereplic 1.46µM
Nc1cc(N)cc(N)c1	none (no result: PINK1 modulator, MCF10A rerep, SW480 rereplic)
Cc1ccccc1C(=O)NC(CC(C)C)C(=O)NCC(C)(C)N1CCOCC1 (configuration not stated)	KB-V1 MDR tox 23.1µM
COc1cc(-c2nc(-c3ccccc3)c(-c3cccs3)[nH]2)cc(OC)c1OC	MCF10A rerep inconclusive
COC(=O)c1ccccc1NC(=O)c1c(Br)cnn1C	KB-V1 MDR tox inconclusive
COc1ccc2[nH]c3c(N4CCN(Cc5ccc6c(c5)OCO6)CC4)ncnc3c2c1	MCF10A rerep inconclusive, KB-V1 MDR tox inconclusive, KB-3-1 tox inconclusive, SW480 rereplic inconclusive
CCOC(=O)C(C)N1N=C(/C=C/c2ccc(C)cc2)CCC1=O (configuration not stated)	KB-V1 MDR tox 16.4µM, KB-3-1 tox inconclusive
O=C(Nc1ccc(F)cc1)C(c1ccccc1OC(F)(F)F)N1CCN(C(=O)c2ccco2)CC1 (configuration not stated)	KB-V1 MDR tox inconclusive (no result: PINK1 modulator, MCF10A rerep, SW480 rereplic)
O=C(CCN1C(=O)CC1c1ccco1)N1CCOCC1 (configuration not stated)	none (no result: MCF10A rerep, SW480 rereplic)
COc1ccc(C2CC23N=C(c2ccccc2)OC3=O)cc1 (configuration not stated)	MCF10A rerep 16µM
COc1cc(SC)ccc1C(=O)Nc1ccc(Cl)cn1	KB-V1 MDR tox 13µM, KB-3-1 tox inconclusive
COc1ccc(S(=O)(=O)N2CCN(Cc3cc4c(cc3Br)OCCO4)CC2)cc1	KB-V1 MDR tox 15µM
CCC1(C2CCN(Cc3cccc(Cl)c3)CC2)NC(=O)N(CC2COc3ccccc3O2)C1=O (configuration not stated)	none (no result: MCF10A rerep, KB-V1 MDR tox, KB-3-1 tox, SW480 rereplic)
O=C(Nc1ccc(N2CCOCC2)cc1)c1ccc([N+](=O)[O-])o1	MCF10A rerep 4.6µM, KB-V1 MDR tox inconclusive, SW480 rereplic 1.3µM
COc1cc(NC(=O)COc2cccc(OC)c2)cc(OC)c1	none
O=C(Cn1cncn1)NCc1cccc(OC(F)F)c1	none
CCCCN(CCCC)CC(O)CN(c1cc([N+](=O)[O-])ccc1OC)S(=O)(=O)c1ccccc1 (configuration not stated)	KB-V1 MDR tox 2.59µM, KB-3-1 tox inconclusive, SW480 rereplic inconclusive
CCOC(=O)CSc1nc(-c2ccncc2)ccc1C#N	MCF10A rerep 11.6µM
COc1ccc(NC(=O)Cn2c(=O)n(-c3cccc(C)c3)c(=O)c3c2c2cc(C)ccc2n3C)cc1OC	none (no result: MCF10A rerep, SW480 rereplic)
CCOCc1nnc(NC(=O)C2CC(=O)N(C3CCCC3)C2)s1 (configuration not stated)	none
O=[N+]([O-])c1cccc(COc2ccccc2CN2CCCCC2)c1	none
CCNC(=O)NS(=O)(=O)c1cnccc1Nc1cccc(Cl)c1	SW480 rereplic 29.1µM
Cc1ccc(C)c(N2CCN(C(=O)C3CCC(CNS(=O)(=O)c4ccc(Br)s4)CC3)CC2)c1 (configuration not stated)	none (no result: MCF10A rerep, SW480 rereplic)
